# Assay results reported in publication PMC4336329 (PLoS ONE, 2015).
# Out of some 310,000 compounds screened, about 14,000 (4.5%) showed an effect of 50% or more. Effects have a minus sign here. What follows is part of a selection rich in strong results, with near analogues and random picks from the rest.
# Target: human ether-à-go-go-related gene (hERG) potassium channel (human, UniProt Q12809)
# Assay: primary screen, population patch clamp on CHO cells stably expressing hERG; higher = less effect of the substance
# Protocol: Briefly, Chinese hamster ovary (CHO) cells stably expressing the hERG channel were dislodged from tissue culture flasks and dispensed into PPC plates. […] During the recording, background leak currents were estimated by a 100 ms step to -80 mV from an initial holding potential of -70 mV and subtracted from the subsequent current measurement. The campaign was conducted in two phases using slight differences in recording protocol. In the first phase, the initial voltage pulse used a 100 ms step to -30 mV from a holding potential of -70 mV, a 2 s conditioning step to +25 mV, and a 2 s test step to -30 mV. During the second phase of the screen, the potential during the conditioning step was raised to +45 mV. In both phases of the campaign, a secondary voltage pulse was applied using the same parameters as the second phase initial pulse. The initial and secondary pulses were applied in the absence of compound, and upon application of 1 μM and 10 μM test concentrations. […]
# 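Further: peak tail current of the secondary pulse compared with the same well before compound.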
# human ether-à-go-go-related gene (hERG) potassium channel, sequence (Q12809 whole entry, looked up): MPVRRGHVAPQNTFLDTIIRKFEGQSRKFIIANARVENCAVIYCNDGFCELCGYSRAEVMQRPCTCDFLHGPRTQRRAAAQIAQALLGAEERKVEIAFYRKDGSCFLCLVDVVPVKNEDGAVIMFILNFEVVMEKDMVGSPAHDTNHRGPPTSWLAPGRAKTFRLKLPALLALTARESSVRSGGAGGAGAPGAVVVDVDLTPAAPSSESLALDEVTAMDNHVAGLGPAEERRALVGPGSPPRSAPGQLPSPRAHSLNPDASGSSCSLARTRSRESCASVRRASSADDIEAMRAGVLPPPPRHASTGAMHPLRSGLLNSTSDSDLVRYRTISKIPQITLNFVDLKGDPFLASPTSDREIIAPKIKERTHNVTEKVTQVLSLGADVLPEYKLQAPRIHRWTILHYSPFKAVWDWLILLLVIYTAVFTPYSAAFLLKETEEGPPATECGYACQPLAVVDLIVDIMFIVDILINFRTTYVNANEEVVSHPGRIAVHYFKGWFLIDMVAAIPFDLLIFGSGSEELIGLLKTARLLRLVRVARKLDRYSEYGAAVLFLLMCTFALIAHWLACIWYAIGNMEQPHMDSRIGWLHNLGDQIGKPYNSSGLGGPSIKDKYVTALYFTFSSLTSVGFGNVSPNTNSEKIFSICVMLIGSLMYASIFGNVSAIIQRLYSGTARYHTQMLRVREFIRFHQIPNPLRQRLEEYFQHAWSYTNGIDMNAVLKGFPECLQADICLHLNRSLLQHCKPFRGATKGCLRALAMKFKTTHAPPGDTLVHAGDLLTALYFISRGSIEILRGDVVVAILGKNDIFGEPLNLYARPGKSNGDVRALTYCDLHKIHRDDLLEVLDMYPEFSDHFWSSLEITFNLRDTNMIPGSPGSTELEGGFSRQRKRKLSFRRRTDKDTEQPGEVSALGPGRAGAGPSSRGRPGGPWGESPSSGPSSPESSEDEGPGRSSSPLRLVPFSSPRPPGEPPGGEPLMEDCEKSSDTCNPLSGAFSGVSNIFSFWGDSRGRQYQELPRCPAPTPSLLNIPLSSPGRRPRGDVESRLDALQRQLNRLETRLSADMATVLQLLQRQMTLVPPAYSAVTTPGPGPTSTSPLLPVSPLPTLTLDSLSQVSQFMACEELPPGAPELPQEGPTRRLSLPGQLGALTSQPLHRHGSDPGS
row,Compound,"hERG current change (%, negative = inhibition) at 10uM"
1,COc1ccccc1C(=O)NCC(=O)NC(C)c1ccc(-n2ccnc2)cc1 (stereo not drawn),-66.4%
2,CC(C)CN1CCC(=O)N([C@H](CSc2ccc(Br)cc2)c2ccccc2)CC1,-63.9%
3,CCOc1ccc(CN2CCN(Cc3nc(C(C)C)cs3)CC2CCO)cc1 (stereo not drawn),-82.2%
4,Cc1cccc(C(=O)N2CCC(c3nc(-c4ccc(S(=O)(=O)N5CCOCC5)cc4)no3)CC2)c1,-3.33%
5,COc1ccc(C(=O)N(C)C2CCCCC2)cc1S(=O)(=O)N1CCOCC1,-3.28%
6,Cc1c(C#N)c2ccccc2n1CC(=O)NCC1CCCO1 (stereo not drawn),16.8%
7,O=C(c1ccc(C(=O)N2CCCc3ccccc32)nc1)N1CCCc2ccccc21,-9.08%
8,CCN1CCN(C(c2cccs2)C(C)NC(=S)NC2CCCCC2)CC1 (stereo not drawn),-60.8%
9,CNC(=O)COc1ccc(S(=O)(=O)Nc2ccccc2)cc1,14.4%
10,O=C(Nc1ccc(N2CCN(C(=O)c3ccc(Cl)cc3)CC2)cc1)c1ccc(Br)o1,-75.3%
11,Fc1ccc(C2CC(c3ccccc3)n3ncnc3N2)cc1 (stereo not drawn),-29.3%
12,CCOC(=O)c1c(C)n(CC(O)CN(C)C)c2cc(Br)c(OC)cc12.Cl (stereo not drawn),-51.5%
13,CN(C)c1ccc(/C=N/NC(=O)c2ccc3c(c2)OCCO3)cc1,9.93%
14,Cc1ccc(CN2CCN(Cc3ccc4c(c3)OCCO4)CC2CCO)cc1 (stereo not drawn),-39.8%
15,CC1CN(CC(O)COc2ccc(C(=O)c3ccccc3)cc2)CC(C)O1 (stereo not drawn),-63.3%
16,COc1ccc(-n2nnnc2SC(C)C(N)=O)cc1 (stereo not drawn),8.68%
17,O=C(Cn1c(CO)nc2ccccc21)NCCc1ccccc1,-3.08%
18,CCN1/C(=C2\C(=O)N(c3ccccc3)N=C2C)C=Cc2cc(C)ccc21,-40%
19,CCOC(=O)N1CCN(C(=O)COC(=O)C2CCN(S(=O)(=O)c3c(C)c(C)cc(C)c3C)CC2)CC1,-51.9%
20,Cc1oc2c(O)c(O)ccc2c(=O)c1-c1ccc(Cl)cc1,-11.3%
21,Nn1c(SCC(=O)Nc2c(F)cc(F)cc2Br)nnc1C1CCCCC1,3.21%

row,Compound,"hERG current change (%, negative = inhibition) at 10uM"
1,Cn1c(=O)c2c(nc(N/N=C/c3ccncc3)n2Cc2ccccc2)n(C)c1=O,-28.8%
2,O=C(CN1C(=O)C(=O)N(C2CCCC2)C1=O)NCCc1ccc(Cl)cc1Cl,10.4%
3,Nc1nnc(SCC(=O)NNC(=O)c2ccc(Cl)cc2)s1,-0.0303%
4,CCOC(=O)c1cn(CC)c2ccc(S(=O)(=O)N3CC(C)CC(C)C3)cc2c1=O (stereo not drawn),-21.7%
5,O=C(CCC(=O)c1ccc(Cl)s1)Nc1ncccc1O,-28.2%
6,CC(C)CC(NS(=O)(=O)OCC(Cl)(Cl)Cl)c1ccccc1 (stereo not drawn),1.57%
7,Cl.OC(COCCC12CC3CC(CC(C3)C1)C2)CN1CCCCC1 (stereo not drawn),-40.1%
8,CCN(CC(=O)Nc1ccc(NC(C)=O)cc1)C(=O)COc1ccc2ccccc2c1,-10.1%
9,Cc1ccc(C(=O)N(Cc2sccc2C)C2CCS(=O)(=O)C2)cc1 (stereo not drawn),-28.2%
10,CCCOC(=O)CSc1nc(N2CCOCC2)c2c(c1C#N)CC(C)(C)OC2,-40.5%
11,COc1cc(NC(=O)COC(=O)Cn2cnc3c2c(=O)n(C)c(=O)n3C)cc(OC)c1,1.05%
12,COc1ccc(-n2nc(C(=O)NCc3ccco3)c3ccccc3c2=O)cc1,-17.1%
13,COc1ccccc1N1CCN(C(=O)C(C)CS(=O)(=O)c2ccc3c(c2)NC(=O)CS3)CC1 (stereo not drawn),4.07%
14,COc1cc(CNc2cc(C)ccc2C)cc(OC)c1OC,-4.46%
15,CCN1C(=C(C#N)C#N)C=Cc2ccccc21,15.8%
16,Clc1ccc(OCc2nc(-c3ccccn3)n[nH]2)cc1,-55.6%
17,COCC1CCCN(Cc2cn(-c3ccccc3F)nc2-c2cc(C)sc2C)C1 (stereo not drawn),-39.4%
18,O=C(Nc1cccc2oc(=O)ccc12)c1ccc([N+](=O)[O-])cc1[N+](=O)[O-],-59.9%
19,COc1cc(C(C)=O)ccc1OCC(O)CNCC1(N2CCCCC2)CCCCC1.O=C(O)C(=O)O (stereo not drawn),-42.1%
20,Cc1ccccc1C(=NCCCN(C)C)c1ccccc1C.Cl,-21.7%
21,CCc1ccc[n+](-c2[nH]c(=O)sc2/C=N/N=C(\N)[O-])c1,-10%

row,Compound,"hERG current change (%, negative = inhibition) at 10uM"
1,CC(=O)CSc1nsc(SCC(C)=O)c1C#N,17.2%
2,Cc1ccn2c(-c3csc(NCc4ccccc4)n3)c(C)nc2c1.Cl,-72.4%
3,COc1ccc(CNC(=O)[C@]2(C)CCC[C@@]3(C)C4CC[C@@]5(C)C[C@]4(CCC32)CC5=O)cc1 (stereo partly drawn),10.2%
4,O=C(CCN1C(=O)c2ccccc2C1=O)Nc1sc2c(c1C(=O)NCc1ccco1)CCCC2,-13.2%
5,CCOC(=O)C1=C(C)NC(SC)=C(C#N)C1CC(C)C (stereo not drawn),-12.3%
6,COc1cc(CN2CCCC(CO)(Cc3ccccc3F)C2)ccc1O (stereo not drawn),-22.5%
7,CCOCCCNC(=O)CN1CCN(S(=O)(=O)c2ccc3c(c2)CCC3)CC1,3.99%
8,O=C(Nc1ccccn1)C1CCN(S(=O)(=O)c2ccc3c(c2)OCCO3)CC1,-11.5%
9,COc1cc(/C=N/NC(=O)CCc2n[nH]c(=O)[nH]c2=O)ccc1O,-0.627%
10,Cc1ccc(C(=O)NCC(=O)OCC(=O)c2ccc3c(c2)NC(=O)CO3)cc1C,-5.7%
11,O=C(NC1CCCC1)C(c1ccncc1)N(C(=O)c1ccco1)c1ccccc1 (stereo not drawn),-5.61%
12,CCOC(=O)C1=C(N)OC(CCl)=C(C#N)C1c1ccsc1 (stereo not drawn),8.35%
13,CCOC(=O)C1CCN(C(=O)C(C)c2ccc([N+](=O)[O-])cc2)CC1 (stereo not drawn),-21.4%
14,C=CCn1c(=O)c2ccccc2n2c(SCC(=O)Nc3sc(C(=O)N(CC)CC)c(C)c3C(=O)OCC)nnc12,-52.3%
15,C/C(=N\NC(=O)c1ccncc1)c1c(O)[nH]c(=O)[nH]c1=O,-1.22%
16,CCOc1ccc(C(=O)NCCC(=O)NCCCC(=O)O)cc1,6.08%
17,Cc1cc(/C=C2\SC(=O)N(C)C2=O)c(C)n1-c1ccc(S(N)(=O)=O)cc1,13.3%
18,O=C(OCCC1Oc2cccnc2NC1=O)c1ccc(F)cc1 (stereo not drawn),12.6%
19,CC(C)c1ccc(S(=O)(=O)N(C)C2(C)CCS(=O)(=O)C2)cc1 (stereo not drawn),-46.9%
20,COc1ccc(C2=NN(C(=O)CN3CCCCC3)C(c3ccc(OC)cc3)C2)cc1 (stereo not drawn),-40.1%
21,Cc1ccc2[nH]c3c(=O)n(CCC4=CCCCC4)cnc3c2c1,4.95%

row,Compound,"hERG current change (%, negative = inhibition) at 10uM"
1,Cc1ccc(S(=O)(=O)N/N=C/c2cccs2)cc1,9.65%
2,S=C(NCCCN1CCOCC1)N1CCN(c2cccc(Cl)c2)CC1,-40.2%
3,COc1cc(CN2CCc3c([nH]c4ccccc34)C2)cc(OC)c1,-55.7%
4,COc1cccc(C(=O)NCC2CCN(c3ccc(S(=O)(=O)N4CCOCC4)cc3)CC2)c1,-22.9%
5,Cc1cccc(-n2cnc3cc([N+](=O)[O-])ccc32)c1,-51.9%
6,Cc1ccc(OCc2cc(C(=O)NCC(C)(C)N3CCOCC3)no2)cc1C,-45.8%
7,COC(=O)c1ccc(OCC2c3cc(OC)c(OC)cc3CCN2C(=O)C2CC2)cc1 (stereo not drawn),-56.3%
8,COc1ccc(OC)c(N(CC(=O)NCCSC2CCCCC2)S(=O)(=O)c2ccccc2)c1,16%
9,Cc1cccc2sc(N(CCCN(C)C)C(=O)c3nc4ccccc4s3)nc12.Cl,4.2%
10,CCC(Sc1nc2ccccc2c(=O)n1CCN1CCOCC1)C(=O)NCc1cccnc1 (stereo not drawn),-37%
11,CCNC(=S)N1CCN(CC(=O)Nc2ccc(OC)cc2)CC1,-34.3%
12,O=C(Nc1cccc(Oc2ccc3c(c2)C(=O)NC3=O)c1)c1ccco1,-21.8%
13,CC(=O)/C(=N\Nc1ccc(C)cc1)Sc1nncn1C,-12.8%
14,COc1ccc(CCNC(=O)c2cc(-c3ccncc3)nc3c(Cl)cccc23)cc1OC,-66.9%
15,Cc1ccc2nc(N3CCN(CCO)CC3)nc(-c3ccccc3)c2c1,-54.4%
16,O=c1[nH]c(=O)n(Cc2ccco2)c(O)c1C=NC1CC1,9.35%
17,CCOC(=O)C1(CC2CC2)CCN(S(=O)(=O)/C=C/c2ccccc2)CC1,-18.4%
18,O=C(Nc1cccc(-c2nnn(CC(=O)N3CCc4ccccc4C3)n2)c1)C1CCC1,2.59%
19,CCc1ccccc1N(CC(=O)N1CCCCC1)S(=O)(=O)c1ccccc1,10.6%
20,O=C(NCC1CCCO1)c1ccc(NC(=O)c2cccc(Br)c2)cc1 (stereo not drawn),16.4%
21,COc1ccc(C(=O)C[n+]2cccc3cc(OC)ccc32)cc1.[Br-],6.04%
